The supplement of paper PMC7726561
Over roughly 1,400 sequences, “thermal melting temperature (Tm) of peptide-HLA complex” has its median near 60; the lowest 2% begin near 45. This is one part of a sample in which the lowest values are shown more often than they occur.

B1: unnamed (peptide)
chain: KPHLPSVTYL
B2: unnamed (peptide)
chain: NVKKVSLEL
B3: unnamed (peptide)
chain: APAGLPRETL
B4: unnamed (peptide)
chain: IPDHFRPPL
B5: unnamed (peptide)
chain: VIRELSRAL
B6: unnamed (peptide)
chain: KPINVRVTTM
B7: unnamed (peptide)
chain: RPIESPGGSVL
B8: unnamed (peptide)
chain: LPGISREAL
B9: unnamed (peptide)
chain: QPRDPSSTL
B10: unnamed (peptide)
chain: LPSKPSSTL
B11: unnamed (peptide)
chain: SPRDPVLTL
B12: unnamed (peptide)
chain: SPRFPAQYL
B13: unnamed (peptide)
chain: RPLPGALGV
B14: unnamed (peptide)
chain: VPNAGRGLV
B15: unnamed (peptide)
chain: HPREPLPPIQ
B16: unnamed (peptide)
chain: IPSSHPVSL
B17: unnamed (peptide)
chain: HPREPALGP
B18: unnamed (peptide)
chain: RPAGPVAVGI
B19: unnamed (peptide)
chain: SPRVQFQSL
B20: unnamed (peptide)
chain: RPAEVGGMQL
B21: unnamed (peptide)
chain: RPDYRNITF
B22: unnamed (peptide)
chain: NPRNFSDNQL
B23: unnamed (peptide)
chain: IFSEVPVQL
B24: unnamed (peptide)
chain: GVRPFGVSL
B25: unnamed (peptide)
chain: SPYPGLRLI
B26: unnamed (peptide)
chain: SPGPSRPGL
B27: unnamed (peptide)
chain: SPAEPSVYATL
B28: unnamed (peptide)
chain: AVILRALSL
B29: unnamed (peptide)
chain: FPHLREEIL
B30: unnamed (peptide)
chain: SPASRSISLL
B31: unnamed (peptide)
chain: LPKDQGITL
B32: unnamed (peptide)
chain: APAPRPSL
B33: unnamed (peptide)
chain: LPRTVTQLV
B34: unnamed (peptide)
chain: RPISVIGGVSL
B35: unnamed (peptide)
chain: APSGGRLLSA
B36: unnamed (peptide)
chain: LPRQPPMSL

The sequences below were run against HLA-B*07:02 (assay: thermal melting temperature (Tm) of peptide-HLA complex; higher = more thermostable pHLA complex). Settings: C1R-B*07:02.
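Also: lysates heated 10 min at 37–73 °C, complexes pulled down with pan-HLA I antibody, peptide signal by DIA-MS relative to 37 °C, Tm where half the complex is unfolded.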

Row | Sequence | thermal melting temperature [°C]
1 | B17 | 55.3
2 | B2 | 44.3
3 | B13 | 59
4 | B25 | 61.8
5 | B12 | 62.6
6 | B32 | 58.1
7 | B31 | 61.7
8 | B36 | 66.1
9 | B19 | 61.7
10 | B21 | 61.7
11 | B24 | 57.4
12 | B4 | 60.4
13 | B9 | 43.5
14 | B14 | 58.5
15 | B22 | 53
16 | B29 | 51.6
17 | B6 | 56
18 | B8 | 41.3

Row | Sequence | thermal melting temperature [°C]
19 | B1 | 60.8
20 | B5 | 45.3
21 | B23 | 42.1
22 | B7 | 45.3
23 | B11 | 64.4
24 | B18 | 43.3
25 | B16 | 56.2
26 | B35 | 60.1
27 | B26 | 56.1
28 | B28 | 61.1
29 | B34 | 62.3
30 | B3 | 58.1
31 | B27 | 62.8
32 | B33 | 45.6
33 | B10 | 58.1
34 | B20 | 59.1
35 | B15 | 51.3
36 | B30 | 57.1
